# Among all 39,000 compounds or so, about 3,300 (8.5%) were called active. Only a selection was taken, and actives are over-represented in it overall.
# Test system: HepG2
# Experiment: cytotoxicity call (relative viability < 0.9)
# Conditions: 10 µM
row,SMILES,cytotoxicity call
1,COc1ccc(NC(=O)N(C)C[C@@H]2OCCCC[C@@H](C)Oc3ccc(NC(=O)Nc4c(C)noc4C)cc3C(=O)N([C@@H](C)CO)C[C@H]2C)cc1,inactive
2,C[C@@H]1CN([C@@H](C)CO)C(=O)c2cccc(NC(=O)Nc3ccccc3)c2O[C@@H]1CN(C)Cc1ccc(C(F)(F)F)cc1,inactive
3,C[C@@H]1CN([C@H](C)CO)C(=O)c2cc(Br)cnc2O[C@H]1CN(C)C(=O)Nc1ccc2c(c1)OCO2,inactive
4,C[C@H](CO)N1C[C@H](C)[C@@H](CN(C)Cc2ccc(-c3ccccc3)cc2)Oc2ccc(NC(=O)Nc3ccc(C(F)(F)F)cc3)cc2CC1=O,active
5,NS(=O)(=O)c1ccc(NC(=O)C2CC2)cc1,active
6,Cc1noc(C)c1NC(=O)N(C)C[C@@H]1Oc2ccc(NC(=O)Cn3cnnn3)cc2CC(=O)N([C@H](C)CO)C[C@@H]1C,inactive
7,COc1ccc(CCNC(=O)[C@@]2(Sc3ccc(C)cc3)CC(=O)N(Cc3ccccc3C(F)(F)F)[C@@H]2c2ccc(CO)cc2I)cc1,inactive
8,C[C@H](CO)N1C[C@H](C)[C@H](CN(C)Cc2ccc(Cl)c(Cl)c2)Oc2ccc(NS(=O)(=O)c3ccccc3)cc2CC1=O,inactive
9,COc1cccc(C#Cc2ccc([C@@H]3[C@@H](CO)N4C(=O)CN(S(=O)(=O)c5ccccc5C)C[C@H]34)cc2)c1,inactive
10,C[C@H]1CN([C@@H](C)CO)C(=O)c2cccc(NC(=O)c3ccc(-c4nccs4)cc3)c2O[C@H]1CN(C)Cc1ccc(C(F)(F)F)cc1,inactive
11,C[C@H]1CCCCO[C@@H](CN(C)S(=O)(=O)c2ccc(Cl)cc2)[C@@H](C)CN([C@@H](C)CO)C(=O)c2cc(NS(=O)(=O)c3ccc(Cl)cc3)ccc2O1,inactive
12,C[C@H]1CN([C@@H](C)CO)C(=O)c2cc(NS(=O)(=O)c3ccccc3)ccc2O[C@@H]1CN(C)Cc1ccc(Cl)c(Cl)c1,inactive
13,CO[C@H]1CN(C)C(=O)c2cc(NS(=O)(=O)CC(F)(F)F)ccc2OC[C@@H](C)N(Cc2ccccn2)C[C@@H]1C,inactive
14,C[C@@H]1CN([C@@H](C)CO)C(=O)c2cc(NC(=O)CCN3CCOCC3)ccc2O[C@H]1CN(C)Cc1ccc2c(c1)OCO2,inactive
15,Cc1noc(C)c1NC(=O)Nc1ccc2c(c1)CC(=O)N([C@@H](C)CO)C[C@H](C)[C@H](CN(C)C(=O)Nc1cccc3ccccc13)O2,inactive
16,Cc1ccc(S(=O)(=O)Nc2ccc3c(c2)C(=O)N([C@@H](C)CO)C[C@@H](C)[C@@H](CN(C)S(=O)(=O)c2ccc(Cl)cc2)OCCCC[C@H](C)O3)cc1,inactive
17,COc1cccc(S(=O)(=O)Nc2ccc3c(c2)[C@@H]2C[C@@H](CC(=O)NCc4ccccc4F)O[C@@H](CO)[C@@H]2O3)c1,active
18,CC(=O)c1ccc2c(c1)N(CCCN1CCN(CCO)CC1)c1ccccc1S2.O=C(O)C=CC(=O)O,inactive
19,COc1ccc([C@H]2CC=CC[C@H](C)Oc3ccccc3C(=O)N(C)[C@@H](Cc3ccccc3)C(=O)N2)c(OC)c1,inactive
20,C[C@H](CO)N1C[C@H](C)[C@@H](CN(C)Cc2ccc(Oc3ccccc3)cc2)Oc2ccc(NC(=O)NC3CCCCC3)cc2C1=O,active
21,C[C@H](CO)N1C[C@H](C)[C@H](CN(C)Cc2ccc(-c3ccccc3)cc2)Oc2ccc(NC(=O)Nc3ccccc3)cc2C1=O,inactive

row,SMILES,cytotoxicity call
1,COc1ccc(NC(=O)N(C)C[C@@H]2OCc3ccccc3-c3c(n(C)c4ccccc34)C(=O)N([C@@H](C)CO)C[C@@H]2C)cc1,inactive
2,C[C@H]1CCCCO[C@@H](CN(C)C(=O)c2ccncc2)[C@@H](C)CN([C@@H](C)CO)C(=O)c2cc(NC(=O)NC3CCCCC3)ccc2O1,inactive
3,NC(Cc1cc(I)c(Oc2ccc(O)c(I)c2)c(I)c1)C(=O)O (configuration not stated),inactive
4,C[C@H]1CCCCO[C@H](CN(C)Cc2ccccc2)[C@@H](C)CN([C@@H](C)CO)C(=O)c2cc(NC(=O)Cc3ccccc3)ccc2O1,inactive
5,C[C@H](CO)N1C[C@H](C)[C@H](CN(C)C(=O)Cc2ccccn2)Oc2cc(-c3ccc(C(=O)N(C)C)cc3)ccc2S1(=O)=O,inactive
6,Cc1noc(C)c1S(=O)(=O)Nc1ccc2c(c1)CC(=O)N([C@@H](C)CO)C[C@H](C)[C@@H](CN(C)C(=O)Nc1ccccc1)O2,inactive
7,N=C(N)c1ccc(C(N)=O)cc1,inactive
8,CN(C)c1ccc2nc3ccc(N(C)C)cc3[s+]c2c1.O.[Cl-],active
9,COc1c2ccoc2nc2c(OC)c(OCC(O)C(C)(C)O)ccc12 (configuration not stated),active
10,Cc1ccc(S[C@]2(C(=O)NCCCN(C)C)CC(=O)N(Cc3ccccc3C(F)(F)F)[C@@H]2c2ccc(CO)cc2)cc1,inactive
11,C[C@@H]1CN([C@@H](C)CO)C(=O)c2cccc(NC(=O)c3ccc(-c4nccs4)cc3)c2O[C@H]1CN(C)Cc1ccc(C(F)(F)F)cc1,inactive
12,C[C@H](CO)N1C[C@H](C)[C@H](CN(C)C(=O)N[C@H](C)c2ccccc2)OCc2ccccc2-c2c(n(C)c3ccccc23)C1=O,inactive
13,C=CCNC(=O)C(=O)NC[C@H]1OCCCN1S(=O)(=O)c1ccccc1,inactive
14,Brc1ccc(CSc2c[nH]c3ccccc23)cc1,active
15,CCS(=O)(=O)N1C[C@]2(CCN(CC2)C(=O)Cc2ccccc2)c2c(n(c3cc(ccc23)OC)C)[C@@H]1CO,inactive
16,CCc1ccc(NC(=N)N=C(N)N)cc1,inactive
17,C[C@H]1CCCCO[C@H](CN(C)Cc2ccc3c(c2)OCO3)[C@@H](C)CN([C@@H](C)CO)C(=O)c2cc(NS(=O)(=O)c3ccc(F)cc3)ccc2O1,inactive
18,Cc1ccc(S(=O)(=O)N[C@@H](Cc2ccccc2)C(=O)NCCn2cc(CCC(=O)NO)nn2)cc1,active
19,CN1C(=O)[C@@H](O)N(c2ccccc2)C1=O,inactive
20,C[C@@H]1CCCCO[C@H](CN(C)Cc2ccncc2)[C@H](C)CN([C@@H](C)CO)C(=O)c2cc(NC(=O)Nc3ccc(C(F)(F)F)cc3)ccc2O1,active
21,O=C(NO)c1ccc(C(=O)N/N=C/[C@H](O)[C@H](O)[C@@H](O)[C@@H](O)CO)cc1,inactive

# Reference: the antibiotic and cytotoxicity screens of Wong et al. (2023)
